Each structure is given as a SMILES string. The panel holds about 83,000 compounds, 20% with a hit somewhere; the sample as a whole holds those more often.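 A percent growth of 40 corresponds to 60% growth inhibition; 0 means no net growth; -100 means all cells died. Active threshold: below 10.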 Calls of active or inactive are those of the source.

The values below come from PubChem BioAssay (NCI).

The first assay deals with MALME-3M melanoma. Description: NCI-60 one-dose screen, 48 h (100 = growth as untreated, 0 = no growth, -100 = all killed). Conditions: 10 µM.
For `CN(C)CCN(Cc1ccccc1)c1ccc2ccccc2n1`, the growth was 96.5% (inactive). With `C/C(=N\O)c1ccc(NC(=O)CSc2nnc(-c3ccccc3)n2-c2ccccc2)cc1`, the growth is 82.9% (inactive). Same read-out and setting: with `CCC(CC)n1c(C)cc(=O)n1C(CC)CC` the figure was 142% (inactive); with `CC[C@@H](C(=O)[C@H](C)[C@H](O)[C@@H](C)[C@H]1O[C@H]([C@@H](CC)C(=O)O)CC[C@H]1C)C1O[C@]2(C=C[C@@H](O)[C@]3(CC[C@@](C)([C@H]4CC[C@](O)(CC)[C@H](C)O4)O3)O2)[C@H](C)C[C@@H]1C` (stereo partly drawn), -83.6% (active). Still for that read-out and setting: with `O=C(O)c1cc([N+](=O)[O-])ccc1Oc1ccccc1` the figure was 81.3% (inactive); with `O=[N+]([O-])c1cccc(/C=N/NC(=S)NC23CC4CC(CC(C4)C2)C3)c1`, 60.1% (inactive). The same measure, in the same setting: with `COc1cc(C(=O)n2nc(-c3cc(OC)c(OC)c(OC)c3)nc2N)cc(OC)c1OC` the figure was 103% (inactive); with `COc1ccc(-c2n[nH]nc2-c2cc(OC)c(OC)c(OC)c2)cc1`, 37.3% (inactive).

On to `C=CCN(CC=C)C(=O)[C@H](CC)[C@@H]1CC[C@@H](C)[C@@H]([C@H](C)[C@@H](O)[C@@H](C)C(=O)[C@H](CC)C2O[C@]3(C=C[C@@H](O)[C@]4(CC[C@@](C)([C@H]5CC[C@](O)(CC)[C@H](C)O5)O4)O3)[C@H](C)C[C@@H]2C)O1` (stereo partly drawn), for which the growth was -22.4% (active). The same measure, in the same setting: with `O=C(Nc1cccc2c1CCCC2)c1cc2ccccc2cc1O` the figure was 26.8% (inactive). Take `O=C1/C=C/[C@@H](O)[C@@H]2C[C@@H](O)C[C@H]2/C=C/CCC[C@H](CCc2ccc(NC(=S)Nc3ccc4c(c3)C(=O)OC43c4ccc(O)cc4Oc4cc(O)ccc43)cc2)O1`: the growth was -1.26% (active). On the same count and under the same terms, with `COc1cc(/C=C/c2cc(/C=C/c3ccc(O)c(OC)c3)nc(N)n2)ccc1O` the figure was -28.9% (active); with `CC(=O)Oc1cc(OC(C)=O)c2ccccc2c1OC(C)=O`, 67.3% (inactive); with `CCOc1ccccc1/C=N\N=C\c1ccccc1O`, 96.5% (inactive).

In another assay the test system is MDA-MB-231 breast. Described as above. Conditions: 10 µM.
Regarding `COc1ccc(/C=C2\CCCC3=C2NC(N)=NC3c2ccc(OC)cc2)cc1` (stereo not drawn), the growth was 96.9% (inactive). `CN(C)CCCOc1cccc(NC2=C(Cl)C(=O)C(Nc3cccc(OCCCN(C)C)c3)=C(Cl)C2=O)c1`: the growth was -73.6% (active).

With `N#CC1=C(N)Oc2cc(N)ccc2C1c1cccnc1` (stereo not drawn), the growth is 101% (inactive). Still for that read-out and setting: with `COc1cc(/C=C/c2cc(/C=C/c3ccc(O)c(OC)c3)n(C(=O)Nc3ccc(C)cc3)n2)ccc1O` the figure was 19.9% (inactive); with `Cc1ccc(-n2nnnc2N)c(C)c1`, 110% (inactive); with `CCCCN(CCCC)C(=O)[C@H](CC)[C@@H]1CC[C@@H](C)[C@@H]([C@H](C)[C@@H](O)[C@@H](C)C(=O)[C@H](CC)C2O[C@]3(C=C[C@@H](O)[C@]4(CC[C@@](C)([C@H]5CC[C@](O)(CC)[C@H](C)O5)O4)O3)[C@H](C)C[C@@H]2C)O1` (stereo partly drawn), -25.3% (active). Same read-out and setting: with `COc1ccc2c(c1)C(=O)/C(=C/c1ccc([N+](=O)[O-])o1)O2` the figure was -76.9% (active). On the same count and under the same terms, with `Cc1ccc(S(=O)(=O)N(C)CCCCCC(=O)O)cc1` the figure was 110% (inactive); with `NC1=NC(c2ccc(Cl)cc2)C2=C(N1)/C(=C/c1ccc(Cl)cc1)CCC2` (stereo not drawn), 102% (inactive).

As to `S=C(NCc1ccccc1)NCc1ccccc1`, the growth is 100% (inactive). Still for that read-out and setting: with `COc1cc2cc(Oc3ccc(NC(=O)c4ccccc4)cc3)c(C)nc2cc1OC` the figure was 66% (inactive); with `Cc1c(Cl)cccc1NC(=O)CN1CCOCC1`, 106% (inactive). The same measure, in the same setting: with `C=CCN(CC=C)C(=O)[C@H](CC)[C@@H]1CC[C@@H](C)[C@@H]([C@H](C)[C@@H](O)[C@@H](C)C(=O)[C@H](CC)C2O[C@]3(C=CC(=O)[C@]4(CC[C@@](C)([C@H]5CC[C@](O)(CC)[C@H](C)O5)O4)O3)[C@H](C)C[C@@H]2C)O1` (stereo partly drawn) the figure was 23.1% (inactive); with `CCN1CCN(CCC(=O)Nc2cccc(-n3cc(-c4ccncc4)c(-c4ccc(Cl)c(OC)c4)n3)c2)CC1`, 4.87% (active); with `Nc1ccn(Cc2nnc(CCC(=O)c3nc4ccccc4[nH]3)o2)c(=O)n1`, 87.3% (inactive). Same read-out and setting: with `Cc1ccc2nc(Cl)c(-c3nc4ccccc4o3)cc2c1` the figure was 91.4% (inactive); with `C/C=C/CSC(C)(C)C(=O)NC`, 120% (inactive); with `COc1cc2c(Nc3ccc(S(N)(=O)=O)cc3)ncnc2c(OC)c1OC`, 94.9% (inactive).

Regarding `CC(=O)OC1C=CC(OC(C)=O)O1` (stereo not drawn), the growth is 97.7% (inactive).
